# “And” between values parts separate entries of the source, which are not always exact repeats. Equal values may be shown once. The panel holds about 83,000 compounds, 20% with a hit somewhere; the sample as a whole holds those more often.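 In brief: 96-well plates, 48 h treatment, single concentration, percent growth endpoint.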 Unmarked numbers belong to inactive results. The source made the active and inactive calls. The calls were made as follows: active = growth percent below 10; inactive = the rest.
# Test system: HL-60(TB) leukemia
# Experiment: NCI-60 one-dose screen, 48 h (100 = growth as untreated, 0 = no growth, -100 = all killed)
# Settings: 10 µM unless noted
row,Compound,growth
1,CCN(C(=O)N1CCN(c2cc3c(cc2F)c(=O)c(C(=O)O)cn3C2CC2)CC1)c1nc(-c2ccc(Cl)cc2)cs1,-27.1% (active)
2,O=C1c2ccccc2-c2c1c1c(=O)[nH]c3ccccc3c1n2Cc1ccccc1,73.9%
3,CCOC(=O)c1sc(-c2ccc(OS(=O)(=O)c3ccc(Br)s3)c(C=O)c2)nc1C,20%
4,CC(=O)OCC(=O)[C@@]1(O)CC[C@H]2[C@@H]3CCC4=CC(=O)CC[C@]4(C)[C@@]3(F)[C@@H](O)C[C@@]21C,98.2%
5,COc1cccc(OC(=O)c2ccccc2)c1OC(=O)c1ccccc1,69.6%
6,COc1ccc(Cl)cc1NC(=O)c1cc2c([nH]1)-c1nc(NC(=O)C(C)(C)C)sc1CC2,60.9%
7,Clc1ccc(N/N=C/c2ccccn2)nc1,-15.4% (active)
8,Nc1[nH]n2cc(-c3ccccc3)nc2c1N=Nc1ccc(S(N)(=O)=O)cc1,27.9%
9,OCc1cccc(-c2ccc3ncc(-c4nc(NC5CC5)ncc4F)n3c2)c1,-62% (active)
10,CC(C)c1ccc(COCc2cc(CN3CCCC3)c(O)c3ncccc23)cc1,-20.3% (active)
11,O=C1/C(=C/c2ccc(O)cc2O)N=C2SCCCN12,100%
12,CC(=O)[C@@H]1CCC=C2CC[C@]3(C)[C@@H](CC[C@@H]4[C@@]5(C)CCCNC(C)(C)[C@@H]5CC[C@]43C)[C@H]21,-12.3% (active)
13,COc1nc2c(cc1S(=O)(=O)c1ccccc1)CCc1c-2cnn1-c1ccccc1Cl,39.9%
14,CSc1ccc(/C=C2\C=C(CC(=O)NCc3ccc(C(=O)c4ccccc4)cc3)c3cc(F)ccc32)cc1,-30.3% (active)
15,CCCCCCCOc1c(OC)cc(C2CC(=O)Nc3c2c(C)nn3-c2nc3ccccc3[nH]2)cc1OC (stereo not given),10.5%
16,CCN1C(=O)N[C@H]2[C@@H]3NC(=O)c4ccc(Cl)n4[C@@H]3C[C@]21O,-20.6% (active)
17,Oc1nc(NCCc2ccccc2)sc1/C=C1\C=Nc2ncccc21,-6.57% (active) and 6.77% (active)
18,Cc1cccc(Cc2cnc(NC(=O)c3ccc4nnsc4c3)s2)c1,94.1%
19,CCCCCOC(=O)c1ccc(NC(=O)CNCC(C)C)cc1,84.6%
20,CC(=O)Nc1cccc2cc(O)ccc12,114% and 76.6% and 104%

row,Compound,growth
1,Cc1c(C(=O)OC(=NC2CCCCC2)NC2CCCCC2)sc2c1c(=O)nc1c(C#N)n[nH]n12,124%
2,O=C(CCc1nnc2sc(COc3ccccc3)nn12)c1nc2ncccc2[nH]1,117%
3,CCCCCC(=O)OCCC1CCCCC1,109%
4,C(=N\OCCc1ccccc1)/c1ccccn1,99.3% and 85.5%
5,CCOC(=O)C12CCCC1=CC(=O)CC2 (stereo not given),100%
6,COc1cc(-c2cncn2-c2ccc(-c3nc4ccc(F)cc4s3)cc2)ccc1F,53.1%
7,Cn1c(/C=C(\C#N)c2ccccc2)nc2c(N3CCOCC3)nc(Cl)nc21,-33% (active)
8,N#CC1=C(c2ccc(Cl)cc2)Nc2c(c(-c3ccc(Cl)cc3)nn2-c2ccccc2)C12C(=O)Nc1ccc(Cl)cc12 (stereo not given),15.2%
9,CC[C@]12C=CCN3CC[C@@]4(c5cc(NC(=O)CCC(=O)OCc6cn(Cc7ccc(F)cc7)nn6)c(OC)cc5N(C)[C@H]4[C@@](O)(C(=O)OC)[C@@H]1OC(C)=O)[C@@H]32,96.8%
10,O=c1[nH]c(=O)n(C2OC(CO)C(O)C2O)cc1I (stereo not given),77.5% and 86.6%
11,O=C(CCl)Nc1ccccc1SCc1cc(Cl)cc2c1OCOC2,49.4%
12,COc1cc(NC(N)=NCCC(C)(C)c2ccc(C(F)(F)F)cc2)ncc1C#N,-34.6% (active)
13,CCCOC(=O)C1c2cc3c(cc2CC(C)C1C(=O)OCCC)OCO3 (stereo not given),111%
14,Cc1nc(NC(=O)N2CCC[C@H]2C(N)=O)sc1-c1ccnc(C(C)(C)C(F)(F)F)c1,24%
15,Clc1ccc(Sc2cnc(-c3ccccc3)o2)cc1,99.5%
16,CCOC(=O)c1ccc(NC(=O)c2nc(-c3cc(OC)c(OC)c(OC)c3)n(-c3ccc(Cl)cc3)n2)cc1,77.3%
17,CCN(CC)CCSc1nc(-c2ccccc2)c(C#N)c(=O)[nH]1,114%
18,Cn1cc(-c2nonc2-c2c[nH]c3ccc(Br)cc23)c2cc(Br)ccc21,54%
19,COc1cc(C2c3cc(OC(C)=O)c(OC)cc3CC3C(=O)OCC32)ccc1OC(C)=O (stereo not given),71.7%
20,O=C1c2ccccc2-c2c1nc1ccccc1[n+]2[O-],101%
